Assay results reported in PubChem BioAssay AID485346 (Sanford-Burnham Center for Chemical Genomics, 2010).
The campaign covered roughly 330,000 compounds. About 10,000 (3%) were called active. This is one part of a sample in which actives are shown more often than they occur. A number with no mark means an inactive call.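 Rule for the calls: active = inhibition of at least 50% at 8 µM in the primary screen; inactive = the rest.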

The molecules below were run against Protein Mdm4 (Homo sapiens) + E3 ubiquitin-protein ligase Mdm2 (Homo sapiens) (UniProt O15151+Q00987) (assay: inhibitors of human Mdm2-MdmX association, primary screen, cell-based, luminescence, split luciferase, SaOS-2, uHTS (AID 485346)). Conditions: SaOS-2 split-luciferase Mdm2/MdmX complementation, at 8 µM, active compounds read high.
Chain of Protein Mdm4 (Homo sapiens) + E3 ubiquitin-protein ligase Mdm2 (Homo sapiens) (O15151 whole entry, looked up): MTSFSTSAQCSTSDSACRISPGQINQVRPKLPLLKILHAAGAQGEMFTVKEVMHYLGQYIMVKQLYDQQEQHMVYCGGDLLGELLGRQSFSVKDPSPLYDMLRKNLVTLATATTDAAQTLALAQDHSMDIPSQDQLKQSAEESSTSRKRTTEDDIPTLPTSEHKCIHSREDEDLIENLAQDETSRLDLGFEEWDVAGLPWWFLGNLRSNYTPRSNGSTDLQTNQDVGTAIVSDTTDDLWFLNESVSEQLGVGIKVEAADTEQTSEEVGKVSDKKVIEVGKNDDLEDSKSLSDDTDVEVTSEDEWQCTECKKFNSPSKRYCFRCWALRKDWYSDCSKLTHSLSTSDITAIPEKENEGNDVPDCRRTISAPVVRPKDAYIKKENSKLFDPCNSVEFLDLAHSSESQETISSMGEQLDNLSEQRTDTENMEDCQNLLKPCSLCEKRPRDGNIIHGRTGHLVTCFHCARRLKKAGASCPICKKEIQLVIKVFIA
Chain of Protein Mdm4 (Homo sapiens) + E3 ubiquitin-protein ligase Mdm2 (Homo sapiens) (Q00987 whole entry, looked up): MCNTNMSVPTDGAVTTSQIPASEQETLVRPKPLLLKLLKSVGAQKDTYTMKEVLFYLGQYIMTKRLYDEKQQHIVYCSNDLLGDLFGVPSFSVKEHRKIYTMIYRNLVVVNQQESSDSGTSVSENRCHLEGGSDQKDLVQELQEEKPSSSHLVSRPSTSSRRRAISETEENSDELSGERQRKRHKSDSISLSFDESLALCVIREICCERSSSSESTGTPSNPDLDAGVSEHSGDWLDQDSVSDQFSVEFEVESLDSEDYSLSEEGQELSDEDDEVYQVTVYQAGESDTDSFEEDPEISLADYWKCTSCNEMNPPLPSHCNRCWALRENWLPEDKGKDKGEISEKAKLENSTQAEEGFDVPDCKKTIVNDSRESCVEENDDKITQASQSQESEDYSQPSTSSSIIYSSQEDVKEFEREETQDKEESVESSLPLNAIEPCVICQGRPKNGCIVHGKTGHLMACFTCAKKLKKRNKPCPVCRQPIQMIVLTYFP

SMILES | inhibition
COc1ccc(CNC(=O)c2nnn(CC(=O)Nc3cc(C)cc(C)c3)c2N)cc1 | 48.3%
Cc1ccc(OCC(O)CN2CCN(CC(O)COc3ccc(C)cc3Cl)CC2)c(Cl)c1 (centres undefined) | 73.5% (active)
C[C@@H]1C[C@@H]2O[C@H]2/C=C\C=C\C(=O)Cc2c(Cl)c(O)cc(O)c2C(=O)O1 | 79.3% (active)
Cn1nc(-c2ccccc2)c(CSc2cccc(Cl)c2)c1Cl | 50.5% (active)
O=[N+]([O-])c1ccc(Oc2ccc(F)cc2Br)c2ccncc12 | 78% (active)
COc1ccccc1C(=O)COC(=O)CSCC(=O)Nc1cc(C)on1 | 9.62%
Cc1ccc(Cn2nnc3c(=O)n(CC(=O)N4CCCCC4)cnc32)cc1 | 8.92%
Cc1ccc2[nH]c(=O)c(CC(=O)O)c(-c3ccccc3)c2c1 | 22%
COc1ccc(NC(=O)CN(C)C(=O)c2cccc(S(=O)(=O)N3CCN(c4ccccc4)CC3)c2)cc1 | 17%
COCc1cc(C)nc(Nc2cc(C)ccc2C)c1C#N | 17.9%
CS(=O)(=O)N(CC(=O)Nc1ccc(Cl)c(Cl)c1)C1CCCCC1 | 11.5%
C=CCn1c(SCC(=O)NC)nnc1C12CC3CC(CC(C3)C1)C2 | 10.2%
Cc1cc(C(=O)CCl)c(C)n1CC1COc2ccccc2O1 (centres undefined) | 78.9% (active)
COCCn1c(C)cc(C(=O)CN2c3cccc4cccc(c34)S2(=O)=O)c1C | 5.95%
COc1cc(CC(=O)Nc2nc(-c3ccc(F)c(F)c3)cs2)cc(OC)c1OC | 28.8%
COc1ccc(/C=N/NC(=O)c2cc(-c3cccc(C)c3)nc3ccccc23)cc1O | 34.6%
COc1ccc(CCNC(=O)C2CCCN(S(=O)(=O)c3ccc(OC)cc3)C2)cc1 (centres undefined) | 31.8%
Cc1cc(C)n(-c2ccc(NC(=O)C3CCCCN3C(=O)c3cccs3)cc2)n1 (centres undefined) | 12%
COC(=O)c1ccc(C23CC4(C2)[C@H](CN(Cc2cccnc2)[C@@H]4c2ccccc2)C3c2ccc(Cl)nc2)cc1 (some centres undefined) | 21.5%
COC(=O)c1cc(NC(=O)Cc2ccccc2[N+](=O)[O-])ccc1Cl | -1.62%
CCn1cc(CN2CCC(C(=O)Nc3cccc(-c4cccc(Cl)c4)c3)CC2)cn1 | 73% (active)
COc1ccc(N2C(=O)C(O)C2c2ccc(C)cc2)cc1 (centres undefined) | 17.5%
COc1cccc(Cn2cc(/C=N/NC(=O)c3cc(O)cc(O)c3)c3ccccc32)c1 | 23.5%
COc1cc2c(cc1OC)CN(C(C)C(=O)Nc1cccc(S(=O)(=O)N3CCOCC3)c1)CC2 (centres undefined) | 21.6%

SMILES | inhibition
O=C(C1CCN(C2CCN(Cc3ccc4cc(F)ccc4n3)CC2)CC1)N1CCCC1 | 6.09%
CC(=O)Nc1ccc(/C=C/C(=O)c2ccccc2)cc1 | -7.03%
O=C1CSC(c2ccc(Cl)cc2)N1 (centres undefined) | -16.7%
CCOC(=O)[C@H]1[C@H]2COc3cc(OC)ccc3[C@@H]2N2C(=O)CN(Cc3ccc(Cl)cc3)C(=O)[C@@]12C | -12%
CC(=O)Nc1ccc(Nc2nc3c(S(=O)(=O)c4ccc(C)c(C)c4)nnn3c3ccccc23)cc1 | 23.4%
O=C1CC(Cc2ccc(Cl)cc2)C(=O)N1c1cc(Cl)ccn1 (centres undefined) | -4.34%
CCOc1ccc2c(=O)c(-c3ccc4c(c3)OCCCO4)c(C)oc2c1 | 19.6%
CC(C)Oc1ccc(C(=O)NCC(=O)Nc2ccc3c(c2)CCC3)cc1 | -15.9%
O=c1[nH]c(NCCO)nnc1Cc1ccc(Cl)cc1 | 16.8%
NC(=O)C(Cc1ccccc1)NC(=O)C12CC3CC(CC(C3)C1)C2 (centres undefined) | 2.27%
CC(C)(C)OC(=O)N1CCC(NC(=O)c2[nH]cnc2C(=O)N[C@@H](Cc2ccccc2)C(=O)OCc2ccccc2)CC1 | 65.6% (active)
CCOCCCNC(=O)C(NC(=O)c1ccc(=O)[nH]c1)c1ccc(Cl)cc1 (centres undefined) | -20.6%
Fc1ccc(CNc2nc3ccccc3n3nnnc23)cc1 | 54% (active)
NC(=O)COc1ccccc1C(=O)NC12CC3CC(CC(C3)C1)C2 | 3.86%
CCn1nc(C)c(CN2CCN(Cc3ccc(OC)c(C)c3C)C(CCO)C2)c1C (centres undefined) | 10.8%
O=C(c1cccc(S(=O)(=O)N2CCCC2)c1)N(Cc1ccco1)C1CCS(=O)(=O)C1 (centres undefined) | 10.9%
O=C(COC(=O)c1ccccn1)NNC(=O)c1ccc(Br)cc1 | 2.38%
Cc1cccc2cc(CN(Cc3cccs3)C(=S)NCc3ccco3)c(=O)[nH]c12 | 19.1%
CN(C)c1ccnc2sc3c(=O)n(Cc4ccccc4)cnc3c12 | 59.1% (active)
CCC(C(=O)NCc1cccnc1)n1nc(C)c2sc3ccccc3c2c1=O (centres undefined) | 20.9%
COc1cc(C(=O)Nc2cc(C(F)(F)F)ccc2N2CCOCC2)ccc1O | 15.4%
CC(=O)N1CCN(CC(=O)Nc2ccc(SC(F)F)cc2)CC1 | -2.95%
CCC(CO)Oc1cc(NCc2ccccc2)c2ncn(C3CCCC3)c2c1 (centres undefined) | 7.28%
CC(C)(C)N1C(=O)[C@H]2[C@@H](c3ccc(Br)cc3)N3C(=O)N(c4cccc(Cl)c4)C(=O)[C@@]3(C)[C@H]2C1=O | 10.7%

SMILES | inhibition
CN(NC(=O)c1ccccc1)c1nc2ccccc2nc1C(F)(F)F | 59.8% (active)
CC(=O)CCS(=O)(=O)c1ccc(C)c(C)c1 | 2.16%
CCOc1ccc(/C=C2\SC(=S)N(NC(=O)c3ccncc3)C2=O)cc1OC | -7.45%
CC(=O)c1ccc(S(=O)(=O)N2CCN(C(=O)/C=C/c3ccc4ccccc4n3)CC2)cc1 | 79.9% (active)
O=C(Nc1ccc(C(F)(F)F)cc1)c1cccc(-n2cnnn2)c1 | -13.9%
O/N=C(\C[n+]1ccccc1)c1ccc(Br)cc1 | 17%
COc1ccc(-c2cc(=O)oc3cc(OC(C)C(=O)NCC4CCC(C(=O)O)CC4)ccc23)cc1 (centres undefined) | -48.8%
C/C(=N\NC(=O)Cc1ccc(Br)cc1)c1cccnc1 | 9.71%
Cc1noc(C)c1S(=O)(=O)Nc1ccc(C(=O)N2CCN(c3ccc(F)cc3)CC2)cc1 | 16.2%
COc1ccc(C(=O)NC2CCCc3c2cnn3-c2cccc(C)c2C)c(OC)n1 (centres undefined) | 97.7% (active)
Cc1c(/C=N\NC(=O)c2cc3ccccc3o2)c2ccccc2n1C | 50.8% (active)
Cc1ccc(CS(=O)(=O)c2ncc(Cl)c(C(=O)Nc3nnc(C)s3)n2)cc1 | 99.7% (active)
Brc1ccc(C2=CC(c3ccco3)n3ncnc3N2)cc1 (centres undefined) | 11.6%
OCC1(Cc2ccccc2C(F)(F)F)CCN(Cc2cccc3cnccc23)CC1 | -16.9%
COc1cccc(CNC(=O)Cc2csc(Nc3nc(=S)[nH]c4ccccc34)n2)c1 | 60.5% (active)
CCCCN1C(=O)/C(=C2/C=CC=CN2C)SC1=S | -6.03%
CC(=O)Nc1ccc(NS(=O)(=O)c2ccc3c(c2)NC(=O)CC(=O)N3)cc1 | 9.58%
Cc1csc(=O)n1CCC(=O)OCC(=O)NNC(=O)c1ccc(Br)cc1 | 8.79%
CN(C)CCN(C(=O)CN1C(=O)c2ccccc2C1=O)c1nc2cc3c(cc2s1)OCCO3 | -9.56%
N#CCc1ccc(OC(=O)c2cccnc2)cc1 | 12.8%
CC[C@]1(C(=O)OC)[C@H]2C(=O)N(Cc3ccccc3)C(=O)[C@H]2[C@H]2CN=C(SCc3ccc(C#N)cc3)N21 | 93% (active)
Cc1ccc(S(=O)(=O)N2[C@@H](c3ccc(Br)cc3)C(C(=O)O)=C[C@H]2CC2CCCC2)cc1 | 30.4%
COc1ccc(NC(=O)NN2CCN(C)CC2)c(OC)c1 | 0.742%
CN1C(=O)C2(OCCCO2)c2cc(Cl)ccc21 | 2.45%

SMILES | inhibition
CN1C(=O)/C(=C/c2ccco2)SC1=Nc1cccc(C(=O)O)c1 | -14.1%
COC(=O)C1=C(C(=O)OC)[C@@H]2N(C)c3ccccc3[C@@]23C[C@@H](C(=O)OC)N(C(=O)c2ccco2)C3=N1 | 30%
COc1cc(N2C(=O)CC3(CCCC3)CC2=O)cc(OC)c1OC | 20%
CCOc1ccc(S(=O)(=O)Nc2cccc(C(=O)NCC3(N4CCCCC4)CCCCC3)c2)cc1 | 66.6% (active)
Cn1nccc1NS(=O)(=O)c1ccc(F)cc1 | -11.5%
Oc1ccccc1C1=NN(c2ccccc2)C(c2ccccc2)C1 (centres undefined) | 58.3% (active)
COCCNC(=O)CSc1nc2sccc2c(=O)n1-c1ccccc1 | 6.49%
S=C1SCN(CCN2CCOCC2)CN1Cc1ccccc1 | 19%
COc1ccc(C2=Nn3c(nnc3-c3ccccc3OC)SC2)cc1OC1CCCC1 | 88.2% (active)
CCOC(=O)N1CCC(N2Cc3cccc(C(=O)Nc4c(C)cccc4CC)c3C2=O)CC1 | 12.5%
Cc1nnc(SCCCCSc2nnc(C)c(=O)[nH]2)[nH]c1=O | -27.7%
CCO[C@@H]1OC(C(=O)NCc2nc3ccccc3[nH]2)=C[C@H](C2CCCCC2)[C@H]1CCCO | 18.5%
O=C(C1=C[C@H](c2coc3ccccc3c2=O)C[C@H](OCc2ccc(CO)cc2)O1)N1CCN(Cc2ccccc2)CC1 | 8.82%
Cc1ccc(NC(=O)CCCNC(=O)c2ccc(Cl)cc2)cc1S(=O)(=O)N1CCCCC1 | 14.3%
CC(=O)N/C(=C\c1ccccc1)C(=O)OC(C)C(=O)N(C)c1ccccc1 (centres undefined) | 19.3%
COc1ccccc1N1CCN(c2ccc([N+](=O)[O-])nc2)CC1 | 16.1%
Cc1nc(Nc2ccc(S(=O)(=O)N3CCCC3)cc2)c2nnn(Cc3ccccc3)c2n1 | 3.4%
Oc1ccc(-c2cccc(-c3ccc(O)cc3)c2)cc1 | -24.2%
N#Cc1cccc(NC(=O)COC(=O)c2ccccc2C(=O)c2ccc(Cl)c([N+](=O)[O-])c2)c1 | 98.1% (active)
COc1cc(OC)c(C(=O)NNC(=O)c2ccccc2-n2cccc2)cc1OC | 12.8%
Cc1cn(C2OC[C@@H](O)[C@@H]2CO)c(=O)[nH]c1=O (some centres undefined) | -25.3%
O=C(NNC1=C(C(=O)C(F)(F)F)CCC1)c1ccncc1 | 8.09%
